# This is a sample that favours compounds with a hit; in the whole collection about 19% have one here.
# TDP1 cell noCPT: qHTS for Inhibitors of human tyrosyl-DNA phosphodiesterase 1 (TDP1): qHTS in cells in absence of CPT; DT40 Tdp1-/- hTDP1 cells, no CPT, ATP luminescence, 48 h; Potency, µM (titrated, usually from 46.2 µM), without a hit: at the top dose activity change, negative = growth inhibition, actives largely listed as inhibitors; 420,000 compounds, 15% hits; AID 686978, 2013; note: potency is the fitted concentration of half-maximal effect; nearly all actives have a fitted effect of over 55% in size
#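 Luminescent ATP content (CellTiter-Glo) served as the growth readout. Knockout chicken DT40 cells expressing human TDP1 were exposed to compounds without camptothecin for a minimum 48 hr at 37 °C.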
# HT1080 IDH1KD tx: kills HT-1080 cells with IDH1 knockdown; Potency, µM (titrated, usually from 46.1 µM), inactives show top-dose activity, negative = toxicity, actives largely listed as cytotoxic; 360,000 compounds, 2% hits; AID 686971; HT-1080 IDH1 knockdown viability, ATP luminescence, 48 h;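 note: potency is the fitted concentration of half-maximal effect; 0% = DMSO wells and -100% = cell-free medium wells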
#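 In this qHTS, HT-1080 cells depleted of IDH1 are exposed for 48 h at 37 °C to compound titrations. Toxicity is scored from CellTiter-Glo luminescence, with DMSO as full viability and medium alone as none.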
# TDP1 cell CPT: DT40-hTDP1 cell growth loss with CPT; Potency, µM (doses to about 46.2 µM), for inactives: at the top dose activity change, negative = growth inhibition, usual class: inhibitors; chicken DT40 Tdp1-/-;hTDP1 cells + 20 nM CPT, ATP luminescence, 48 h; 420,000 compounds, 12% hits; AID 686979; note: potency is the fitted concentration of half-maximal effect; nearly all actives have a fitted effect of over 55% in size
#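 Cell growth measured by CellTiter-Glo luminescence after a minimum 48 h, 37 C compound exposure with 20 nM CPT in Tdp1-knockout DT40 cells stably expressing hTDP1, seeded 400/well; qHTS titration format.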
# IL1B secr inh: inflammasome signaling inhibition, IL-1 beta readout. activity change, % at 57.5 µM. THP-1 LPS/ATP IL-1B secretion, AlphaLISA, 16 h; active compounds read low. 360,000 compounds, 4.7% hits; in the data active = activity change below about -50%; inconclusive = mostly about -30% to -49%
#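 THP-1 cells pretreated 1 hr with compounds (up to 57.5 uM final), then stimulated with LPS (250 ng/mL final) plus ATP (1.25 mM final); secreted IL-1B measured by AlphaLISA after 16 hr, decreased signal indicating inhibition.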
# uPA generation: cell surface uPA generation inhibition | Potency, µM (titrated, usually from 38.3 µM), inactives show at the highest dose activity change, negative = inhibition, actives largely listed as inhibitors | AID 540303 | 330,000 compounds, 0.31% hits | cell surface uPA generation assay, qHTS; active = well fitted inhibition curve with a large enough effect; inconclusive = small, poorly fitted or top-dose-only effect; inactive = no such curve, though single readings can be large or run the other way; tested in mouse RAW 264.7 cells; note: potency is the fitted concentration of half-maximal effect; nearly all actives have a fitted effect of over 55% in size
# HT1080-NT tox: kills 2HG-producing HT-1080-NT fibrosarcoma cells; AID 686970; Potency, µM (top dose mostly 46.1 µM), inactives show at the highest dose activity, negative = less viability, hits mostly cytotoxic; HT-1080-NT fibrosarcoma viability, CellTiter-Glo ATP luminescence, 48 h; 360,000 compounds, 1.6% hits;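 note: NT is the 2HG producing partner of a matched IDH1 knockdown line; potency is the fitted concentration of half-maximal effect; 0% = DMSO-treated cells and -100% = media-only wells without cells; nearly all actives have a fitted effect of over 55% in size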
#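 A 48-hour cytotoxicity screen used HT-1080-NT cells plated 2 hours before compound delivery. ATP-based CellTiter-Glo luminescence measured viability, normalized to DMSO and no-cell controls.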
# * = called active by the depositor; u = inconclusive; x = no result given; [ ] = remark or other dose. Unless noted, calls come from the whole dose curve; as a rule, active = well fitted curve in the direction sought with a large enough effect; inconclusive = small, poorly fitted or top-dose-only effect, or another doubt; inactive = no such curve, though single readings can be large; an effect the other way counts as inactive or inconclusive. Unless noted, % is set by controls: 0 for no effect and ±100 for the full control effect.
SMILES,TDP1 cell noCPT,HT1080 IDH1KD tx,TDP1 cell CPT,IL1B secr inh,uPA generation,HT1080-NT tox
CC(C)NC(=O)c1cc(-c2ccc(F)cc2OC(C)C)n[nH]1,u,7%,-23%,-22,x,19%
O=C(CSc1ccc2c(c1)OCCO2)Nc1ccc2c(c1)OCO2,u,0%,u,-5,-4%,1%
CCc1ccc(NC(=O)C2CCCN(S(=O)(=O)c3ccc4c(c3)oc(=O)n4C)C2)cc1 (stereo not given),-27%,x,-19%,x,x,x
O=C(CC1OC(=O)c2ccccc21)Nc1ccccc1N1CCOCC1 (stereo not given),-25%,2%,28%,-12,-1%,2%
Cc1cc(C)c(C)c(S(=O)(=O)N(C)CCc2ccccn2)c1C,23µM*,-1%,u,27,10%,0%
COc1ccc2c(c1)-c1nc(-n3ncc(C(=O)NCc4cccnc4)c3C3CC3)ncc1CC2,23µM*,x,-6%[9.04 µM],x,x,x
CC(=O)N1CCc2c(sc3nc(SCC(N)=O)n(-c4ccc(F)c(Cl)c4)c(=O)c23)C1,15%,x,5%,x,x,x
CCOc1ccc(NC(=O)CSc2ncc3c(n2)-c2cc(Cl)ccc2N(C)S3(=O)=O)cc1,-19%,x,-27%,x,x,x
Cc1cc(NC(=O)COC(=O)c2ccc(S(=O)(=O)N3CCCc4ccccc43)cc2)no1,3.3µM*,4.1µM*,3.7µM*,38,-11%,4.1µM*
CC(C)c1ccccc1NC(=O)Nc1nnc([C@H]2C[C@H](O)[C@@H](CO)O2)s1,-9%,18%,-11%,17,x,5%
CCOc1ccc(C(=O)NCC(=O)NCC(c2cccs2)N2CCOCC2)cc1 (stereo not given),-24%,2%,0%,6,0%,4%
CC(=O)Nc1ccc(Nc2c([N+](=O)[O-])c(=O)n(-c3ccccc3)c3ccccc23)cc1,1%,5%,1%,-6,3%,-24%
Cc1ccc(C)c(CNC(=O)c2ccc3c(c2)nc2n3CCC(C)C2)c1 (stereo not given),21µM*,x,u,x,x,x
CC(C)COC(=O)N(C)C[C@@H]1OCc2cnnn2CCCC(=O)N([C@@H](C)CO)C[C@H]1C,3%,0%,3%,12,x,8%
COC(=O)c1ccccc1NC(=O)CCC(=O)N1CC(C)Sc2ccccc21 (stereo not given),15µM*,x,16µM*,x,x,x
Cc1ccc(C(=O)NNC(=O)CCCN2C(=O)/C(=C/c3ccccc3Cl)SC2=S)cc1,u,3%,u,-107*,0%,2%
COc1ccc(C(=O)OCCN2C(=O)c3ccccc3C2=O)cc1,-13%,13%,-27%,2,5%,11%
CC1(C(=O)Nc2cnc3ccccc3c2)CCN1Cc1cc2ccccc2o1 (stereo not given),15µM*,u,13µM*,0,x,-19%
COc1ccc(-c2nc(NC(=O)c3[nH]c(C)c(C(C)=O)c3C)sc2C)cc1,u,u,u,-82*,3%,u
COc1ccc(S(=O)Cc2ccc(C(=O)N3CCN(c4cccc(C)c4C)CC3)o2)cc1 (stereo not given),0.92µM*,10%,0.58µM*,5,u,16%
Cc1cccc(CCNC(=O)CCc2nc(-c3ccccc3F)no2)c1,u,-10%,-24%,-5,-4%,-3%
CCOc1ccc(NC(=O)C(=O)NCCc2csc(-c3ccc(F)cc3)n2)cc1,9%,x,-22%,x,x,x
COCC(=O)N1CCC2(CCCN(c3ccccn3)C2)CC1,-9%,x,u,x,x,x
CCOC(=O)CN(c1ccccn1)S(=O)(=O)c1ccccc1,-9%,12%,2%,15,2%,10%
CCN(CC)CCn1c2c(c(SCC(=O)Nc3cc(C)cc(C)c3)nc1=O)CCC2,-2%,1%,2%,-4,1%,10%
SMILES,TDP1 cell noCPT,HT1080 IDH1KD tx,TDP1 cell CPT,IL1B secr inh,uPA generation,HT1080-NT tox
O=C(Nc1cc2c(cc1C(=O)c1ccccc1Br)OCCO2)c1ccccc1,-54%,x,-4%,x,x,x
O=C(Nc1ccccc1N1CCN(C(=O)c2ccc(Cl)cc2)CC1)c1cccc(F)c1,u,-15%,u,-55*,-6%,-9%
Cn1c(=O)c(C(=O)NC2CCCCCCC2)c(O)c2ccccc21,21µM*,-2%,21µM*,6,2%,5%
Cc1ccc(C)c(OCC(=O)NCC(c2ccco2)N2CCCCC2)c1 (stereo not given),u,-13%,u,-23,1%,7%
CCc1nc(SCC(=O)N2CCN(C(=O)c3ccco3)CC2)c2c3c(sc2n1)CCCC3,13µM*,u,u,22,-8%,-12%
O=C(Nc1ccccc1F)C(=Cc1sc(N2CCOCC2)nc1-c1ccccc1)C(=O)Nc1ccccc1F,5.2µM*,-1%,1.6µM*,-24,5%,-21%
CCOc1cc(NC(=O)c2ccccn2)c(OCC)cc1NC(=O)CC(C)C,8.2µM*,24%,13µM*,-5,4%,21%
CC(C)(C)OC(=O)NCc1ccc(NC(=O)c2nc[nH]c2C(=O)NCCCNC(=O)c2[nH]cnc2C(=O)Nc2ccc(CNC(=O)OC(C)(C)C)cc2)cc1,26µM*,0%,13µM*,84,-3%,-5%
CC1CN(C(=O)N2c3ccccc3Sc3ccccc32)CC(C)O1 (stereo not given),12µM*,-27%,12µM*,-1,4%,-19%
CCC(C)(C)n1nnnc1C(c1ccccc1)N1CCc2ccccc2C1 (stereo not given),23µM*,0%,u,16,0%,0%
